Source: PubChem (Sanford-Burnham Center for Chemical Genomics)
The list is not random: actives were taken first. Their share in the collection is about 31%.
PLAP act: activators of human placental alkaline phosphatase; 96,000 compounds, 1.2% hits; activation fold at 20 µM; AID 696; purified PLAP enzyme, luminescent substrate read-out; hits give high values; in the data active = activation fold above about 2
CYP2C9 inhib: inhibitors of human CYP2C9; P11712; 96,000 compounds, 20% hits; inhibition, % at 5 µM; CYP2C9 Supersomes, luciferin-H conversion, luminescence; AID 777;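 active = blocking of liver enzyme CYP2C9 beyond about 50% at 5 µM, limit read from the data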
CYP2C9 activ: increases human cytochrome P450 2C9 activity | P11712 | recombinant CYP2C9, luciferin-H conversion, luminescence; hits give high values; factor 1 = untreated enzyme, 0 = blocked | activation factor at 5 µM | 96,000 compounds, 1.4% hits | AID 1024;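 active = activation factor of 2 or more for CYP2C9 at a 5 µM dose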;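 also: 0 = sulfaphenazole-blocked wells and 1 = vehicle-only wells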
CYP2C19 activ: cytochrome P450 2C19 (human) activation; P33261; activation factor at 5 µM; recombinant CYP2C19, luciferin-H EGE luminescence; hits give high values; 0 = fully inhibited enzyme, 1 = untreated enzyme; 96,000 tested, under 10 active;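 active = activation factor of at least 2 at 5 µM in the primary screen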;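 also: 0 = wells with 2.5 mM tranylcypromine and 1 = vehicle-only wells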
Target sequence (P33261 whole entry, looked up): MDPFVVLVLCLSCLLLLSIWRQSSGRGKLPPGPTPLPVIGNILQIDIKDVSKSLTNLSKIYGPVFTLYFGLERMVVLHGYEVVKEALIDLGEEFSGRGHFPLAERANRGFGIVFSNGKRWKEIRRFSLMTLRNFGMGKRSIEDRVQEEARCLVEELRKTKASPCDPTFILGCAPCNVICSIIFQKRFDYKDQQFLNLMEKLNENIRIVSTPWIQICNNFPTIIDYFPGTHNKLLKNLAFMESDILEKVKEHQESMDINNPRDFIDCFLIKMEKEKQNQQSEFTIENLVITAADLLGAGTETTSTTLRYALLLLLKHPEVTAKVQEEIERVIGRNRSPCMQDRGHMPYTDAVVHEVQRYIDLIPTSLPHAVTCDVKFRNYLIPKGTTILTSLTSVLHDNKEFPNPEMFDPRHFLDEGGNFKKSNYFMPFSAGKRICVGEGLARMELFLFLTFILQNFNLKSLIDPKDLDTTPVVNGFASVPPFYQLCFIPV
CYP2C19 inh: inhibitors of human CYP2C19; P33261; CYP2C19 Supersomes, luciferin-H EGE luminescence, 30 min; inhibition, % at 5 µM; 96,000 compounds, 21% hits;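 active = CYP2C19 inhibition above a set limit at 5 µM in the primary screen, cut at about 50% in these data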;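 also: plate controls were negative control wells for no effect and 2.5 mM tranylcypromine positive control for full effect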
Active calls of the source: *.

SMILES	PLAP act	CYP2C9 inhib	CYP2C9 activ	CYP2C19 activ	CYP2C19 inh
COc1ccc(/C=N/NC(=O)c2nn(-c3ccc(C)c(C)c3)c(=O)c3ccccc23)cc1	1.4	64*	0.4	0.9	15
COc1ccc(O)c(/C=c2/sc3nc4cc(C)c(C)cc4n3c2=O)c1	1.3	28	0.7	0.9	11
O=c1c2ccccc2nc2n1CC/C2=C/N1CCN(c2cccc(C(F)(F)F)c2)CC1	0.9	-16	1.2	0.9	8
Fc1ccc(CNc2cnccn2)cc1	0.9	17	0.8	0.9	10
Cc1ccc(Nc2nc(-c3ccc(S(=O)(=O)N4CCCC4)cc3)cs2)cc1C	0.9	54*	0.5	1.1	-12
CCOC(=O)C1=C(C)C(c2ccc(OC)cc2)NC(=S)N1 (stereo not given)	0.9	82*	0.2	0.4	59*
O=C(NCCSc1ccc(Cl)cc1)c1ccco1	0.8	51*	0.5	0.2	84*
COC(=O)c1c(C)[nH]c(C(=O)C(C)Sc2nnc(-c3cc(OC)c(OC)c(OC)c3)o2)c1C (stereo not given)	1.4	72*	0.3	0.6	40
c1ccc2[nH]c(CN3CCCCCC3)nc2c1	0.9	-5	1	0.4	64*
CCN(CC)S(=O)(=O)c1ccc(NC(=O)C2CCCO2)cc1 (stereo not given)	1.2	21	0.8	0.9	9
Cc1ccc(/C=c2\sc3nc(-c4cccnc4)nn3c2=O)cc1	1.1	24	0.8	0.9	13
O=C(Nc1cccc(-c2nc3ccccc3[nH]2)c1)c1cccc(NC(=O)c2ccco2)c1	1.6	70*	0.3	0.5	54*
CC(C)Cn1c(N)c(C(=O)COC(=O)c2cc(-c3ccco3)nc3ccccc23)c(=O)n(C)c1=O	1.5	29	0.7	1.1	-15
CCOC(=O)CN1C(=O)C(O)(CC(=O)c2cccc(OC)c2)c2ccccc21 (stereo not given)	1	28	0.7	0.4	63*
CC1=C(C(=O)OCC2CCCO2)C(c2ccc(C)o2)C2=C(CC(c3ccc(N(C)C)cc3)CC2=O)N1 (stereo not given)	1.2	54*	0.5	0.4	56*
CCCOC(=O)c1ccc(-n2nnnc2SCC(=O)N2CCCCC2)cc1	1.1	38	0.6	0.5	46
CN1CCN(C(=O)c2cc3ccccc3oc2=O)CC1	1.1	-2	1	0.9	7
O=C(Nc1ccc(F)cc1)N1CCC(c2nc3c(nnn3Cc3cccc(Cl)c3)c(=O)[nH]2)CC1	1.3	66*	0.3	0.6	35
CCc1ccccc1NC(=O)N[C@@H](C)C(=O)OC	0.9	3	1	0.9	7
O=c1[nH][nH]c(-c2ccccc2)c1C=Nc1ccccc1Cl	1.1	31	0.7	0.1	88*
CCCCS(=O)(=O)N1CN(S(=O)(=O)CCCC)C2NC(=O)NC21 (stereo not given)	1.1	-2	1	1	0
Cc1cc(NC(=O)CCC(=O)N(c2ccccc2)C(C(=O)NC2CCCC2)c2cccs2)no1 (stereo not given)	1.2	70*	0.3	0.2	77*
CCCCSc1nnc(NC(=O)CCc2ccccc2)s1	1	56*	0.4	0.8	21
O=c1oc2ccccc2c(Nc2cccc3ccccc23)c1[N+](=O)[O-]	1	62*	0.4	0.1	91*
CCOC(=O)C1=C(C)NC2=C(C(=O)CCC2)C1c1cccnc1 (stereo not given)	0.9	32	0.7	0.7	35
SMILES	PLAP act	CYP2C9 inhib	CYP2C9 activ	CYP2C19 activ	CYP2C19 inh
Cc1c(C(=O)N(C)C)sc2nc(-c3ccccn3)[nH]c(=O)c12	2.9*	-8	1.1	1.2	-16
CCn1c(=O)c2cc(C(=O)Nc3cc(C)on3)sc2c2ccccc21	0.9	-113	2.1*	1	-4
O=C(OCC#CCSc1nc2ccccc2s1)c1ccco1	1.1	72*	0.3	0.2	83*
Cc1ccc(S(=O)(=O)N2C(=S)SCC2(C)C)cc1	0.7	-7	1.1	0.3	74*
O=C(c1ccc(-c2nnc(Nc3ccccc3)c3ccccc23)cc1)N1C[C@H]2C[C@H](C1)c1cccc(=O)n1C2	1.5	34	0.7	0.9	9
Cc1ccc(S(=O)(=O)N/N=C/c2cnn(C)c2C)cc1	0.8	37	0.6	0.7	32
CC(C)c1[nH]c(=O)c(C#N)c2c1CSC(C)(C)C2	1.2	3	1	0.3	71*
O=C1NC(=O)/C(=C/c2ccccc2Oc2ccc(Cl)cc2)S1	1.3	72*	0.3	0.8	16
Cc1cccc(C(=O)O/N=C(\N)c2ccc(Br)cc2)c1	1	-45	1.4	1	2
O=C(CN1C(=O)C2(OCCCO2)c2ccccc21)NCCc1ccccc1	1	17	0.8	0.1	86*
Cn1c2ccc(CC(=O)O)cc2c2cc(CC(=O)O)ccc21	1.3	-6	1.1	1.1	-10
COc1ccc(-c2noc(CCC(=O)N3CCN(c4cccc(C(F)(F)F)c4)CC3)n2)cc1	1.1	83*	0.2	0.3	70*
Cc1ccc(NC(=O)c2ccc3c(c2)N(CC(=O)N2CCCCC2)C(=O)C(C)(C)O3)cc1	1.6	99*	0	0.4	58*
CCOC(=O)c1snc(-c2ccc(F)cc2)c1N	0.7	9	0.9	0.7	33
CC(C)CC(=O)Nc1ccc2oc(-c3ccncc3)nc2c1	1.1	69*	0.3	0.5	52*
O=C(CN1CCN(c2ccc(F)cc2)CC1)c1ccc2c(c1)OCO2	0.9	31	0.7	0.7	33
Cc1cc(C(=O)N/N=C/c2cccc(OC(=O)c3ccco3)c2)n[nH]1	1.4	16	0.8	1	-4
CCOC(=O)c1c(C)nn(Cc2ccccc2)c1N	1.2	40	0.6	0.9	8
CN1/C(=C\C(=O)CN2C(=O)NC3(CCCCCC3)C2=O)C(C)(C)c2ccccc21	1	79*	0.2	0.1	88*
Fc1cccc2sc(N3CCCCC3)nc12	0.9	8	0.9	0.4	60*
N=c1c(S(=O)(=O)c2ccc(Cl)cc2)cc2c(=O)n3ccccc3nc2n1CCN1CCOCC1	1.3	59*	0.4	0.6	40
c1cncc(-c2nc3c(ccc4ccccc43)[nH]2)c1	1	20	0.8	0.9	13
CC1=C(C(N)=O)C(c2ccc(C)o2)C(C(N)=O)=C(C)N1	0.8	7	0.9	0.9	6
O=C(CSc1nnc(-c2cccnc2)n1Cc1ccco1)c1ccc2ccccc2c1	1.4	48	0.5	0.8	24
NCCc1nnc(SCc2ccccc2)o1	0.9	66*	0.3	0.2	79*
O=C(COC(=O)c1ccccn1)NCCCc1ccccc1	0.9	16	0.8	0.6	38
CC(C)Oc1ccc(C(=O)N2CCCC2C(=O)O)cc1 (stereo not given)	1	8	0.9	1	-1
COc1ccccc1Nc1nc(-c2cccs2)cs1	0.8	72*	0.3	0.2	83*
